# Laboratory results reported in PubChem BioAssay.
# Values joined by “and” are separate entries in the source; they are usually repeats but may differ in a detail not shown here. Equal entries are not always repeated. Records with an inconclusive call do not appear. Active and inactive are the calls of the source.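 Rule for the calls, unless noted: active = compounds that lower survival of HCT116 colon cancer cells in the luminescence readout, no numeric limit stated; inactive = the rest.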
# How the values were obtained:
# [1] = stimulators of nuclear beta-catenin in C2C12, primary screen, imaging, WNT3A-conditioned medium, mouse C2C12, NPC library (AID 1117326; in the data active = nuclear beta-catenin stimulation mostly above about 4.2%, no sharp cut-off; inactive = mostly below about 10%); conditions: stronger effect = higher value
# [2] = stimulators of insulin release from INS-1E, primary screen, cell-based, 5 mM glucose, NPC library (AID 1117329;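 active = compound raises insulin release from rat beta cells at 5 mM glucose, no numeric limit stated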); conditions: rat INS-1E insulin secretion, at 10 µM, stronger effect = higher value
# [3] = growth inhibition of GSK3B-pretreated HCT116 cells – cell-based, CellTiter-Glo, 0.2 to 20 µM (AID 1117336;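 active = compounds lowering colon cancer cell viability after pretreatment blocking the GSK3B kinase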); conditions: HCT116 viability after GSK3B inhibitor, at 20 µM, stronger effect = higher value
# [4] = inhibition of endothelial tube formation, primary screen, imaging, VEGF stimulated, CD31 staining, tube area, NPC library (AID 1117340;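 active = compound that reduces growth-factor-driven endothelial tube area in a mixed cell culture, no cutoff stated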); conditions: VEGF-stimulated ADSC/ECFC co-culture, at 10 µM, stronger effect = higher value
# [5] = glucagon-like peptide 1 release enhancers, primary assay, NCI-H716 cell line, NPC library (AID 1117341;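 active = compound raises GLP1 secretion from the human gut endocrine cells, with no numeric limit stated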); conditions: NCI-H716 cells, at 10 µM, stronger effect = higher value
# [6] = HCT116 colon cancer cell growth inhibition, primary screen, CellTiter-Glo luminescence, NPC library (AID 1117342); conditions: at 20 µM (top of the series)
# [7] = CellTiter-Glo luminescent readout of SW480 viability loss, NPC library primary (AID 1117343;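 active = compounds that lower viability of the colon cancer cells in the luminescence readout, with no numeric limit stated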); conditions: CellTiter-Glo luminescence; at 20 µM (top of the series) unless noted
# [8] = decreased DLD-1 cellular survival, CellTiter-Glo luminescent readout, NPC compound collection, primary HTS (AID 1117346;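 active = compounds that lower survival of DLD-1 colon cancer cells in the luminescence readout, no cutoff given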); conditions: DLD-1 viability, CellTiter-Glo luminescence; at 20 µM (top of the series)
# [9] = differential killing of epithelial or mesenchymal cells, primary screen, imaging, PC-3E GFP, TEM4-18 mCherry, co-culture (AID 1345086;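 active = compounds killing one labelled cell type while sparing the other, by normalised counts and ratio limits, not self-fluorescent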;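 for all read-outs here: cells exposed to compound for 72 h before imaging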;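 for red/green cell ratio (normalised): normalised mesenchymal count divided by normalised epithelial count so high means epithelial killing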); conditions: imaging cell counts, at 1 µM; for red/green cell ratio (normalised): actives lie on both sides, counts scaled to control wells, 1 = unselective
# [10] = sensitizers of A549 cells to miR-34 induction, primary screen, imaging, A549 dox-inducible miR-34, nuclei and caspase counts (AID 1347080;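 active = compounds whose cell count with miR-34 switched on is under 0.7 times the count with it off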); conditions: A549 miR-34 inducible, Hoechst nuclei count, 48 h
# [11] = biological target: NAD(+) hydrolase SARM1 (Homo sapiens) (UniProt Q6SZW1); experiment: SARM1 TIR NADase inhibitors, cell lysate, NAD-Glo luminescence (AID 1508614;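 active = compound whose remaining NAD level is above about 45 nM, limit read from the data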;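 note: higher remaining NAD means stronger inhibition of SARM1 NADase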); conditions: SAM-TIR HEK293T lysate NADase, at 1 µM, stronger effect = higher value
# [12] = liver-stage malaria parasite growth inhibition, primary screen, cell-based, HepG2, luciferase luminescence, HepG2 viability (AID 624349; in the data active = parasite load remaining mostly below about 12%, no sharp cut-off; inactive = mostly above about 10%;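 note: 100% = mean of DMSO negative control wells on the same plate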); conditions: P. berghei liver stage in HepG2, luciferase luminescence, concentration not given here; parasite load remaining: stronger effect = lower value; viability: measured here: HepG2 viability without parasites
# [13] = viability rescue of complex I mutant cybrids, primary screen, cell-based, galactose medium, ATP luminescence (AID 1645843;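 active = z-score of at least 1.8 in each of two replicates, scored against plate mean and spread of sample wells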;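 note: positive z means more ATP and so rescue of galactose-driven cybrid death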); conditions: complex I mutant cybrid cells, 72 h, stronger effect = higher value
# [14] = test system: Aerobactin synthetase IucA (Klebsiella pneumoniae); experiment: IucA aerobactin synthetase inhibitors, biochemical, Tocris library, absorbance (AID 1345561; call rule not given here;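 note: 100% = enzyme without compound and 0% = no enzyme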); conditions: purified IucA enzyme assay, absorbance (OD) read-out; stronger effect = lower value;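 tested at 8 µM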
# [15] = growth inhibition of DIPG glioma cells, dose response, cell-based, SU-DIPG-XVII, MIPE5.0, CellTiter-Glo, qHTS (AID 1347060; cut-off not given, nearly all actives have AC50 up to about 26 µM); conditions: SU-DIPG-XVII viability, CellTiter-Glo ATP luminescence
# [16] = growth inhibition of DIPG glioma cells, dose response, cell-based, SU-DIPG-XIII, MIPE4.0, CellTiter-Glo, qHTS (AID 1347061; cut-off not given, nearly all actives have AC50 up to about 37 µM;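 note: cells exposed to compound for 48 hours before readout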); conditions: SU-DIPG-XIII viability, CellTiter-Glo ATP luminescence
# [17] = SU-DIPG-VI glioma cell viability, MIPE4.0 library, CellTiter-Glo luminescence, qHTS (AID 1347066; cut-off not given, nearly all actives have AC50 up to about 30 µM;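 note: cells exposed to compound for 48 hours before readout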); conditions: CellTiter-Glo ATP luminescence
# [18] = SU-DIPG-XXV glioma cell viability, MIPE5.0 library, qHTS (AID 1347068; cut-off not given, nearly all actives have IC50 up to about 30 µM)
# [19] = survival rescue of mitochondrial mutant cells in low glucose, primary screen, MELAS cybrids, Rieske KO mouse fibroblasts, CellTiter-Glo (AID 1508586;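 active = mean z-score across replicates of 1.96 or higher in either the MELAS or the Rieske mutant cell line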;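 note: z relative to plate mean and SD of compound and empty wells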)
# [20] = measured here: epithelial PC-3E GFP cell survival
# [21] = measured here: mesenchymal TEM4-18 mCherry cell survival
# [22] = stronger effect = lower value, cell number ratio, induced over uninduced
# [23] = measured here: relative caspase fold change +Dox/-Dox
# [24] = measured here: total cells with miR-34 induction, stronger effect = lower value
# [25] = measured here: total cells without miR-34 induction
# Sequence of NAD(+) hydrolase SARM1 (Homo sapiens) (Q6SZW1 whole entry, looked up): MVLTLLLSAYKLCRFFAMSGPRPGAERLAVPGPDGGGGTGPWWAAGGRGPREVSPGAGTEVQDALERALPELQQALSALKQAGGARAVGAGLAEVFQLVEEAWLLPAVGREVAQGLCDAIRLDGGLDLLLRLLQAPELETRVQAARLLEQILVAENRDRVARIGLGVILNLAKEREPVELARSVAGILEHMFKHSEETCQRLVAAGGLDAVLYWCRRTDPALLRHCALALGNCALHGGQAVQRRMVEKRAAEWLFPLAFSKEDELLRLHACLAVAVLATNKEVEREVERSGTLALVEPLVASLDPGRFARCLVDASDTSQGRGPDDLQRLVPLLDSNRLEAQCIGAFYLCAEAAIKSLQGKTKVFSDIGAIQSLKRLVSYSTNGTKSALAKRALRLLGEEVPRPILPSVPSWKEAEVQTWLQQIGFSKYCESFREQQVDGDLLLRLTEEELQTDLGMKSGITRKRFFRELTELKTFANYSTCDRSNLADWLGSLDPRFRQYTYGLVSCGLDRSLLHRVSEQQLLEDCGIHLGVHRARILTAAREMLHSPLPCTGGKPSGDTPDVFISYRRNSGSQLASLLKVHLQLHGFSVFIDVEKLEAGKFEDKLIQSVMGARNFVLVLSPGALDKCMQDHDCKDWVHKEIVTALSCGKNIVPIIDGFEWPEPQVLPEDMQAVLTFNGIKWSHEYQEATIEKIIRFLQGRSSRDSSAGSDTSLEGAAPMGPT
smiles,measurement,setting,value
NC(=O)CCCCC1CCSS1 (stereo not drawn),nuclear beta-catenin stimulation,[1]; at 10 µM,-0.8% (inactive)
same,nuclear beta-catenin stimulation,"[1]; stimulation, at 2 µM",2.1%
same,insulin secretion stimulation,[2],-0.6% (inactive)
same,viability decrease,[3],-164% (inactive)
same,tube area decrease,[4],18% (inactive)
same,GLP1 secretion stimulation,[5],-0.8% (inactive)
same,inhibition of viability,[6],-10.3% (inactive)
same,viability decrease (inhibition),[7],-43.7% (inactive)
same,viability decrease (inhibition),[8],-25.4% (inactive)
same,red/green cell ratio (normalised),[9],1.02 (inactive)
same,normalised cell number,[9]; [20],0.81
same,normalised cell number,[9]; [21],0.82
same,fold change,[10]; [22],0.89 (inactive)
same,fold change,[10]; [23],1.01
same,cell count,[10]; [24],8370
same,cell count,[10]; [25],9400
same,remaining NAD,[11],10 nM (inactive)
O=C(Nc1ccc(C(=O)O)c(O)c1)c1ccccc1,parasite load remaining,[12],47.9% (inactive)
same,viability,[12],101%
same,nuclear beta-catenin stimulation,[1]; at 10 µM,0.3% (inactive)
same,nuclear beta-catenin stimulation,"[1]; stimulation, at 2 µM",0.4%
same,insulin secretion stimulation,[2],-1.2% (inactive)
same,viability decrease,[3],1.7% (inactive)
same,tube area decrease,[4],7.2% (inactive)
same,GLP1 secretion stimulation,[5],-0.4% (inactive)
same,inhibition of viability,[6],-1.1% (inactive)
same,viability decrease (inhibition),[7],74.5% (active)
same,viability decrease (inhibition),[8],0.8% (inactive)
same,red/green cell ratio (normalised),[9],1.04 (inactive)
same,normalised cell number,[9]; [20],0.89
same,normalised cell number,[9]; [21],0.92
same,fold change,[10]; [22],0.856 (inactive)
same,fold change,[10]; [23],5.2
same,cell count,[10]; [24],11700
same,cell count,[10]; [25],13700
same,remaining NAD,[11],10 nM (inactive)
CC(O)Cn1cnc2c1c(=O)n(C)c(=O)n2C (stereo not drawn),parasite load remaining,[12],123% (inactive)
same,viability,[12],89%
same,nuclear beta-catenin stimulation,[1]; at 10 µM,3.9% (inactive)
same,nuclear beta-catenin stimulation,"[1]; stimulation, at 2 µM",0.4%
same,insulin secretion stimulation,[2],-0.4% (inactive)
same,viability decrease,[3],24.9% (inactive)
same,tube area decrease,[4],7.5% (inactive)
same,GLP1 secretion stimulation,[5],1.8% (inactive)
same,inhibition of viability,[6],8.77% (inactive)
same,viability decrease (inhibition),[7],26.1% (inactive)
same,viability decrease (inhibition),[8],6.9% (inactive)
same,red/green cell ratio (normalised),[9],0.96 (inactive)
same,normalised cell number,[9]; [20],1.09
same,normalised cell number,[9]; [21],1.04
same,fold change,[10]; [22],0.894 (inactive)
same,fold change,[10]; [23],1.1
same,cell count,[10]; [24],7540
same,cell count,[10]; [25],8430
same,remaining NAD,[11],10 nM (inactive)
CN1C(=O)CC(C)(c2ccccc2)C1=O (stereo not drawn),nuclear beta-catenin stimulation,[1]; at 10 µM,2.5% (inactive)
same,nuclear beta-catenin stimulation,"[1]; stimulation, at 2 µM",2%
same,insulin secretion stimulation,[2],-0.7% (inactive)
same,viability decrease,[3],-2.5% (inactive)
same,tube area decrease,[4],-16.2% (inactive)
same,GLP1 secretion stimulation,[5],2.6% (inactive)
same,inhibition of viability,[6],8.7% (inactive)
same,viability decrease (inhibition),[7],19.6% (inactive)
same,viability decrease (inhibition),[8],-5.25% (inactive)
same,red/green cell ratio (normalised),[9],1.03 (inactive)
same,normalised cell number,[9]; [20],0.99
same,normalised cell number,[9]; [21],1.02
same,fold change,[10]; [22],0.901 (inactive)
same,fold change,[10]; [23],0.963
same,cell count,[10]; [24],8480
same,cell count,[10]; [25],9410
same,remaining NAD,[11],10 nM (inactive)
CC(=O)OCC(=O)[C@@]1(O)CCC2C3CCC4=CC(=O)CC[C@]4(C)C3[C@@H](O)C[C@@]21C (stereo partly drawn),parasite load remaining,[12],123% (inactive) and 70.8% (inactive)
same,viability,[12],73.9% and 90.3%
same,nuclear beta-catenin stimulation,[1]; at 10 µM,-1.1% (inactive)
same,nuclear beta-catenin stimulation,"[1]; stimulation, at 2 µM",-0.8%
same,insulin secretion stimulation,[2],-1.3% (inactive)
same,viability decrease,[3],-8% (inactive)
same,tube area decrease,[4],1.6% (inactive)
same,GLP1 secretion stimulation,[5],-3.9% (inactive)
same,inhibition of viability,[6],-1.6% (inactive)
same,viability decrease (inhibition),[7],-3% (inactive)
same,viability decrease (inhibition),[8],-12.5% (inactive)
same,red/green cell ratio (normalised),[9],1.16 (inactive)
same,normalised cell number,[9]; [20],1.24
same,normalised cell number,[9]; [21],1.44
same,fold change,[10]; [22],0.742 (inactive)
same,fold change,[10]; [23],1.6
same,cell count,[10]; [24],6930
same,cell count,[10]; [25],9340
O=C(CCCl)NCc1ccccc1,nuclear beta-catenin stimulation,[1]; at 10 µM,0.5% (inactive)
same,nuclear beta-catenin stimulation,"[1]; stimulation, at 2 µM",8.3%
same,insulin secretion stimulation,[2],1.8% (inactive)
same,viability decrease,[3],0.2% (inactive)
same,tube area decrease,[4],-9.5% (inactive)
same,GLP1 secretion stimulation,[5],-0.7% (inactive)
same,inhibition of viability,[6],5% (inactive)
same,viability decrease (inhibition),[7],0.6% (inactive)
same,viability decrease (inhibition),[8],14.6% (inactive)
same,red/green cell ratio (normalised),[9],0.95 (inactive)
same,normalised cell number,[9]; [20],1.13
same,normalised cell number,[9]; [21],1.07
same,remaining NAD,[11],10 nM (inactive)
Cc1cc(C(C#N)c2ccc(Cl)cc2)c(Cl)cc1NC(=O)c1cc(I)cc(I)c1O (stereo not drawn),parasite load remaining,[12],10.9% (inactive)
same,viability,[12],94.5%
same,nuclear beta-catenin stimulation,[1]; at 10 µM,2.4% (inactive)
same,nuclear beta-catenin stimulation,"[1]; stimulation, at 2 µM",1.5%
same,insulin secretion stimulation,[2],-0.6% (inactive)
same,viability decrease,[3],120% (active)
same,tube area decrease,[4],111% (active)
same,GLP1 secretion stimulation,[5],14.4% (inactive)
same,inhibition of viability,[6],125% (active)
same,viability decrease (inhibition),[7],163% (active)
same,viability decrease (inhibition),[8],101% (active)
same,red/green cell ratio (normalised),[9],0.8 (inactive)
same,normalised cell number,[9]; [20],1.27
same,normalised cell number,[9]; [21],1.02
same,remaining NAD,[11],10 nM (inactive)
same,z-score,[13],0.12 (inactive)
OC1C(O)C(O)C(O)C(O)C1O (stereo not drawn),parasite load remaining,[12],41.7% (inactive)
same,viability,[12],104%
same,nuclear beta-catenin stimulation,[1]; at 10 µM,2.8% (inactive)
same,nuclear beta-catenin stimulation,"[1]; stimulation, at 2 µM",0.4%
same,insulin secretion stimulation,[2],0.4% (inactive)
same,viability decrease,[3],-3.8% (inactive)
same,tube area decrease,[4],3% (inactive)
same,GLP1 secretion stimulation,[5],-2.7% (inactive)
same,inhibition of viability,[6],3.1% (inactive)
same,viability decrease (inhibition),[7],4.8% (inactive)
same,viability decrease (inhibition),[8],0.6% (inactive)
same,red/green cell ratio (normalised),[9],1.17 (inactive)
same,normalised cell number,[9]; [20],0.97
same,normalised cell number,[9]; [21],1.13
same,fold change,[10]; [22],0.895 (inactive)
same,fold change,[10]; [23],0.941
same,cell count,[10]; [24],11600
same,cell count,[10]; [25],12900
same,remaining NAD,[11],10 nM (inactive)
CC[C@@H](CO)NCCN[C@@H](CC)CO,parasite load remaining,[12],80.8% (inactive) and 73.3% (inactive)
same,viability,[12],73% and 99%
same,nuclear beta-catenin stimulation,[1]; at 10 µM,0.5% (inactive)
same,nuclear beta-catenin stimulation,"[1]; stimulation, at 2 µM",4.7%
same,insulin secretion stimulation,[2],2.6% (inactive)
same,viability decrease,[3],-8% (inactive)
same,tube area decrease,[4],14.4% (inactive)
same,GLP1 secretion stimulation,[5],-1.2% (inactive)
same,inhibition of viability,[6],-4.17% (inactive)
same,viability decrease (inhibition),[7],11.7% (inactive)
same,viability decrease (inhibition),[8],-13% (inactive)
same,red/green cell ratio (normalised),[9],0.98 (inactive)
same,normalised cell number,[9]; [20],0.99
same,normalised cell number,[9]; [21],0.97
same,fold change,[10]; [22],0.901 (inactive)
same,fold change,[10]; [23],1.1
same,cell count,[10]; [24],11300
same,cell count,[10]; [25],12600
same,remaining NAD,[11],10 nM (inactive)
CCOCC(O)COc1ccc(NC(=O)CC[S+](C)C)cc1 (stereo not drawn),nuclear beta-catenin stimulation,[1]; at 10 µM,-0.1% (inactive)
same,nuclear beta-catenin stimulation,"[1]; stimulation, at 2 µM",-0.3%
same,insulin secretion stimulation,[2],0.8% (inactive)
same,viability decrease,[3],-7.6% (inactive)
same,tube area decrease,[4],-11.2% (inactive)
same,GLP1 secretion stimulation,[5],-0.3% (inactive)
same,inhibition of viability,[6],0.1% (inactive)
same,viability decrease (inhibition),[7],-6.5% (inactive)
same,viability decrease (inhibition),[8],-3.6% (inactive)
same,remaining activity,[14],96.6% (inactive)
same,outcome,[15],inactive
same,outcome,[16],inactive
same,outcome,[17],inactive
same,outcome,[18],inactive
same,fold change,[10]; [22],0.867 (inactive) and 0.902 (inactive)
same,fold change,[10]; [23],0.938 and 2.11
same,cell count,[10]; [24],8140 and 8470
same,cell count,[10]; [25],9400 and 9390
same,z-score,"[19]; MELAS cybrid survival, CellTiter-Glo 48 h, stronger effect = higher value",-0.246 (inactive)
same,z-score,"[19]; Rieske KO mouse fibroblast survival, CellTiter-Glo 72 h",0.62
same,z-score,[13],-0.075 (inactive)
